Results: the supplement of paper PMC10849652
Of roughly 7,900 targets only a part is listed; those with a hit were picked by preference. About 0.6% of all pairs of compound and target were hits. Values without a mark were called inactive.

What was measured:
Experiment in all cases: log2 fold change, soluble protein after heating vs DMSO (PISA); higher = thermal stabilisation; K562 cells, 10 uM, 30 min; active = over 0.2 and 3.5 SD of the protein, either way, in both replicates (recomputed)
erlotinib = compound: C#Cc1cccc(Nc2ncnc3cc(OCCOC)c(OCCOC)cc23)c1 [erlotinib]
How it was run: (§1)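 Soluble protein was quantified by TMTpro 16plex LC-MS/MS after channel sums were equalised. It was obtained as the supernatant after 21,000xg for 90 min from pooled aliquots of K562 cells (2×10^6 cells/mL, 10 μM compound, 30 min) heated for 3 min across 48°C-58°C and extracted in PBS with 0.5% NP-40 at 4°C. Thermal stability values are relative to control samples and come from duplicates. They are given as log2 fold changes.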

[1] = compound: C/C(=N\NC(=O)C1=CC(=CC=C1)S(=O)(=O)N2CCOCC2)/C3=C(C=CC(=C3)Cl)O
How it was run: as §1

[2] = compound: C1=CC(=C(C=C1Cl)C2=NC3=NC=CN=C3C(=N2)NC4=CC=NC=C4)F
How it was run: as §1

[3] = compound: C1=CC(=CC=C1C2=NC3=C(N2)C=C(C=C3)C(=O)N)OC4=CC=C(C=C4)Cl
How it was run: as §1

[4] = compound: C1=CC2=C(C=CC(=C2)/C=C\3/C(=O)NC(=NCC4=CC=CS4)S3)N=C1
How it was run: as §1

[5] = compound: C1=CC2=NC=CN=C2C=C1/C=C/3\C(=O)NC(=O)S3
How it was run: as §1

[6] = compound: C1=CC=C(C=C1)C2=NC(=C(N2)C3=CC=NC=C3)C4=CC(=C(C=C4)Cl)O
How it was run: as §1

[7] = compound: C1=CC=C2C(=C1)C3=NNC4=CC=CC(=C43)C2=O
How it was run: as §1

[8] = compound: C1CCN(C1)C(=O)NC2=CC=CC(=C2)NC3=NC=C(C(=N3)NCCC4=CN=CN4)Br
How it was run: as §1

[9] = compound: C1CN(CCC1(CC2=CC=C(C=C2)Cl)N)C3=NC=NC4=C3C=CN4
How it was run: as §1

IRAK-1-4 Inhibitor I = compound: C1COCCN1CCN2C3=CC=CC=C3N=C2NC(=O)C4=CC(=CC=C4)[N+](=O)[O-] [IRAK-1-4 Inhibitor I]
How it was run: as §1

ibrutinib = compound: C=CC(=O)N1CCC[C@@H](n2nc(-c3ccc(Oc4ccccc4)cc3)c3c(N)ncnc32)C1 [ibrutinib]
How it was run: as §1

[10] = compound: CC(=O)c1cnc2ccc(-c3cc(Cl)c(O)c(Cl)c3)nc2c1N[C@H]1CC[C@H](CN(C)C)CC1
How it was run: as §1

ralimetinib = compound: CC(C)(C)Cn1c(N)nc2ccc(-c3[nH]c(C(C)(C)C)nc3-c3ccc(F)cc3)nc21 [ralimetinib]
How it was run: as §1

[11] = compound: CC(C)(O)CC(=O)NCCn1ccc2ncnc(Nc3ccc(Oc4cccc(C(F)(F)F)c4)c(Cl)c3)c21
How it was run: as §1

[12] = compound: CC(C)C1=C2N=C(C=C(N2N=C1)NCC3=CC=CC=C3)NCCCCCCN
How it was run: as §1

[13] = compound: CC(C)C[C@@H](C=O)NC(=O)[C@H](CC(C)C)NC(=O)[C@H](CC(C)C)NC(=O)OCc1ccccc1
How it was run: as §1

pinometostat = compound: CC(C)N(C[C@H]1O[C@@H](n2cnc3c(N)ncnc32)[C@H](O)[C@@H]1O)[C@H]1C[C@@H](CCc2nc3cc(C(C)(C)C)ccc3[nH]2)C1 [pinometostat]
How it was run: as §1

[14] = compound: CC1=C(C(CC(=O)N1)C2=CC=C(C=C2)C(F)(F)F)C(=O)NC3=C(C=C4C(=C3)C=NN4)F
How it was run: as §1

[15] = compound: CC1=C(C2=C(C=C1)C(=O)C3=CC=CC=C3N2CCCN)C
How it was run: as §1

Sequence of UniProt O43818 (O43818 whole entry, looked up): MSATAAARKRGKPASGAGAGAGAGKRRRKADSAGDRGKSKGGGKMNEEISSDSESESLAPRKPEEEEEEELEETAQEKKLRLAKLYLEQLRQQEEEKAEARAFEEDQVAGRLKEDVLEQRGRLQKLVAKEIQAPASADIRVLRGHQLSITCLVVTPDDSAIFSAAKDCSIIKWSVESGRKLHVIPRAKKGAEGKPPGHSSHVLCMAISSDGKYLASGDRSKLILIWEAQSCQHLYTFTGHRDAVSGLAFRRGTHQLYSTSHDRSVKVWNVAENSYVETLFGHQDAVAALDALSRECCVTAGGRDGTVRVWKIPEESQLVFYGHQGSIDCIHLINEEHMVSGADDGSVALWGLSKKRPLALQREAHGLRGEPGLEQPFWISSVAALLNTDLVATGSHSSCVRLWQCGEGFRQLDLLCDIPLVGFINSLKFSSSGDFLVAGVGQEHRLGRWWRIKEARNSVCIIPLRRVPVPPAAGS
Sequence of UniProt Q9UKL0 (Q9UKL0 whole entry, looked up): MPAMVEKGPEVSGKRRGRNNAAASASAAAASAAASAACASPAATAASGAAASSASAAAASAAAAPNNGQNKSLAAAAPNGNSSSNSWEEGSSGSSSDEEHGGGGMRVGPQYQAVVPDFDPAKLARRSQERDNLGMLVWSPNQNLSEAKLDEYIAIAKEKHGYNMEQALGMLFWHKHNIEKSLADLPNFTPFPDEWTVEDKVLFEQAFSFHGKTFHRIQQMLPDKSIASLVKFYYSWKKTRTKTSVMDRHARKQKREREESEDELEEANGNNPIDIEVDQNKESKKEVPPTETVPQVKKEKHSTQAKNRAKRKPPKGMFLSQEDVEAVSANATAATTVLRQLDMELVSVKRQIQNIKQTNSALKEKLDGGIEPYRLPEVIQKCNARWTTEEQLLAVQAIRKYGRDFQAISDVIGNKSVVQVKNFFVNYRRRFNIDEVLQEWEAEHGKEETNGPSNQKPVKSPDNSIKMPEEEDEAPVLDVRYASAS
Sequence of UniProt Q86VR2 (Q86VR2 whole entry, looked up): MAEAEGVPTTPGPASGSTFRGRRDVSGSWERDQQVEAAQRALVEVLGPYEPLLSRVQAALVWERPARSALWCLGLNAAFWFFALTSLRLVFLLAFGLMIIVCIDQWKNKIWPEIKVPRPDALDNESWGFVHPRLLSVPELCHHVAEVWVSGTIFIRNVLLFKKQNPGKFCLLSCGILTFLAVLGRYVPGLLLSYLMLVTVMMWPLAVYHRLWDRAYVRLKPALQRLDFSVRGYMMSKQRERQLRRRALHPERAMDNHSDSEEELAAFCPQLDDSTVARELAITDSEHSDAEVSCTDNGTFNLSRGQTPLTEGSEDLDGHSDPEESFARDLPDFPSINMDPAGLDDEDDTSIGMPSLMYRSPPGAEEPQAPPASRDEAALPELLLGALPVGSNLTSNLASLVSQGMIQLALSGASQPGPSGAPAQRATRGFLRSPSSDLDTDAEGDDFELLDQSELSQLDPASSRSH
Sequence of UniProt P40938 (P40938 whole entry, looked up): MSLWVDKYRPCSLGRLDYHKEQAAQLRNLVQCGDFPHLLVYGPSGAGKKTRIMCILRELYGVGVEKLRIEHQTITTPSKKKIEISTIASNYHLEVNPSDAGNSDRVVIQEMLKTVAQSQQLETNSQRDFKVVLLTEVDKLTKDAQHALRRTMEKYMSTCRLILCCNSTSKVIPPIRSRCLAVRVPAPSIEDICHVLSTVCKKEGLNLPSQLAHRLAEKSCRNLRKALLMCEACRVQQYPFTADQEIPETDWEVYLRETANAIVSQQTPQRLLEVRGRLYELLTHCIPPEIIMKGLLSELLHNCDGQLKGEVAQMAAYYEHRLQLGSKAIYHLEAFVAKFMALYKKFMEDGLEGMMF
Sequence of UniProt O00767 (O00767 whole entry, looked up): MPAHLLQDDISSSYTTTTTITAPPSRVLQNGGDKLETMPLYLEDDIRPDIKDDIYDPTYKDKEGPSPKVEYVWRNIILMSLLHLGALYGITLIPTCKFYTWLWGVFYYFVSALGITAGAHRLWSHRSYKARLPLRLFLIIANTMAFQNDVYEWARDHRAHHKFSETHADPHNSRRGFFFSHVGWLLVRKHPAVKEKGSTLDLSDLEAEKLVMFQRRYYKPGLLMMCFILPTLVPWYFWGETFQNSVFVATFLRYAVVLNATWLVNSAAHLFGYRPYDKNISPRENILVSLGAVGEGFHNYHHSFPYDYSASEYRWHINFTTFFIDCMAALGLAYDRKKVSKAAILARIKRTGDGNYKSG

Row | Target | log2 fold change (erlotinib) | log2 fold change [1] | log2 fold change [2] | log2 fold change [3] | log2 fold change [4] | log2 fold change [5] | log2 fold change [6] | log2 fold change [7] | log2 fold change [8] | log2 fold change [9] | log2 fold change (IRAK-1-4 Inhibitor I) | log2 fold change (ibrutinib) | log2 fold change [10] | log2 fold change (ralimetinib) | log2 fold change [11] | log2 fold change [12] | log2 fold change [13] | log2 fold change (pinometostat) | log2 fold change [14] | log2 fold change [15]
1 | RRP9 (UniProt O43818) | 0.018 | -0.04 | -0.099 | -0.004 | -0.042 | 0.03 | -0.114 | -0.085 | -0.081 | -0.016 | -0.043 | 0.017 | -0.062 | 0.014 | 0.133 | -0.04 | -0.002 | 0.01 | 0.136 | -0.432 (active)
2 | RPL31 (UniProt P62899) | -0.145 | -0.174 | -0.444 | 0.055 | -0.052 | -0.02 | -0.047 | -0.011 | 0.087 | -0.215 | -0.168 | -0.021 | 0.138 | 0.1 | 0.052 | -0.013 | 0.14 | 0.273 | -0.006 | -0.625 (active)
3 | RFC3 (UniProt P40938) | -0.04 | 0.108 | 0.033 | 0.005 | 0.066 | 0.007 | 0.046 | 0.046 | -0.06 | 0.054 | 0.003 | 0.025 | -0.101 | 0.021 | -0.087 | -0.012 | -0.047 | -0.057 | 0 | 0.09
4 | RAC1 (UniProt P63000) | -0.066 | -0.062 | -0.003 | 0.053 | -0.194 | 0.015 | 0.048 | -0.05 | 0.017 | 0.005 | -0.053 | 0.036 | 0.038 | -0.01 | 0.27 | 0.051 | -0.026 | -0.127 | -0.093 | -0.002
5 | SCD (UniProt O00767) | 0.022 | -0.256 | 0.143 | -0.008 | 0.024 | 0.04 | -0.059 | -0.006 | 0.126 | 0.023 | 0.048 | -0.023 | 0.008 | -0.148 | -0.046 | -0.222 | 0.101 | 0 | 0.024 | -0.027
6 | RPS3 (UniProt P23396) | -0.136 | -0.072 | -0.224 | 0.061 | -0.026 | -0.027 | -0.073 | -0.03 | 0.093 | -0.156 | -0.091 | 0.02 | 0.051 | 0.034 | 0.005 | -0.096 | 0.016 | 0.128 | 0.031 | -0.497 (active)
7 | RETREG3 (UniProt Q86VR2) | 0.004 | 0.072 | 0.037 | 0.031 | -0.053 | 0.07 | 0.062 | -0.087 | -0.029 | 0.032 | 0.117 | -0.002 | -0.01 | -0.036 | -0.04 | -0.167 | 0.007 | 0.035 | -0.024 | -0.016
8 | RCOR1 (UniProt Q9UKL0) | 0.033 | 0.069 | -0.043 | -0.056 | 0.134 | -0.013 | 0.076 | -0.011 | -0.006 | -0.043 | -0.037 | -0.036 | -0.14 | 0.002 | -0.08 | 0.002 | -0.034 | 0.026 | 0.025 | 0.021
